Whole data set: some 8,300 sequences, median “log2 fold change of degron read counts, EGFP-low vs EGFP+ sorted cells (limma voom), compound-induced degradation” near -1.1, cut for the highest 2% near 3.2. This is one part of a sample in which the highest values are shown more often than they occur.
T1: CRBN, Q96SW2
T1 chain: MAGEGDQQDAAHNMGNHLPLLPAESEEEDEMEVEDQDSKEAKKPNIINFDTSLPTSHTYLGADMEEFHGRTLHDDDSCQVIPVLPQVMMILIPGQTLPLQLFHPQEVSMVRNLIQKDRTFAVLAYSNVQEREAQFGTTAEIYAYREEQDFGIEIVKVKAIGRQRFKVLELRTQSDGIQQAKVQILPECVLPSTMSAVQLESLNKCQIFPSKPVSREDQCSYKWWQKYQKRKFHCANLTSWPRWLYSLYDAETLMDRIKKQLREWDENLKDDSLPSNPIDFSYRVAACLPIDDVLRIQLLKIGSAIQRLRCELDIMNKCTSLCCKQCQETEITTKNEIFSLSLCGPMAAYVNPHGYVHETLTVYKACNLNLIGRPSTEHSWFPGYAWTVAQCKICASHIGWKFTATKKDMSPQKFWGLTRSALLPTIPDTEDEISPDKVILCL

B1: 46F_47T_49E_50I_52G_53A_54Y_55F_67L_, Q9UKT9 (peptide)
chain: FTCEICGAYFTQKGNLLRHIKL
B2: 46F_47I_49N_50I_52G_53A_54T_55F_67L_, Q9UKT9 (peptide)
chain: FICNICGATFTQKGNLLRHIKL
B3: 46F_47R_49N_50I_52G_53A_54Q_55F_67L_, Q9UKT9 (peptide)
chain: FRCNICGAQFTQKGNLLRHIKL
B4: 46F_47V_49N_50I_52G_53A_54Q_55F_67L_, Q9UKT9 (peptide)
chain: FVCNICGAQFTQKGNLLRHIKL
B5: 46F_47Q_49N_50I_52G_53A_54Q_55F_67L_, Q9UKT9 (peptide)
chain: FQCNICGAQFTQKGNLLRHIKL
B6: 46F_47W_49N_50I_52G_53A_54Q_55F_67L_, Q9UKT9 (peptide)
chain: FWCNICGAQFTQKGNLLRHIKL
B7: 46F_47Y_49N_50I_52G_53A_54Q_55F_67L_, Q9UKT9 (peptide)
chain: FYCNICGAQFTQKGNLLRHIKL
B8: 46F_47A_49N_50I_52G_53A_54Q_55F_67L_, Q9UKT9 (peptide)
chain: FACNICGAQFTQKGNLLRHIKL
B9: 46L_47R_49E_50I_52G_53F_54F_55C_67L_, Q9UKT9 (peptide)
chain: LRCEICGFFCTQKGNLLRHIKL
B10: 46F_47S_49N_50Q_52G_53H_54K_55F_67L_, Q9UKT9 (peptide)
chain: FSCNQCGHKFTQKGNLLRHIKL
B11: 46F_47A_49E_50Q_52G_53A_54Y_55F_67L_, Q9UKT9 (peptide)
chain: FACEQCGAYFTQKGNLLRHIKL
B12: 46F_47C_49N_50Q_52G_53H_54D_55F_67L_, Q9UKT9 (peptide)
chain: FCCNQCGHDFTQKGNLLRHIKL
B13: 46F_47D_49N_50Q_52G_53R_54C_55F_67L_, Q9UKT9 (peptide)
chain: FDCNQCGRCFTQKGNLLRHIKL
B14: 46F_47Q_49P_50V_52G_53A_54A_55F_67L_, Q9UKT9 (peptide)
chain: FQCPVCGAAFTQKGNLLRHIKL
B15: 46F_47I_49P_50V_52G_53A_54A_55F_67L_, Q9UKT9 (peptide)
chain: FICPVCGAAFTQKGNLLRHIKL
B16: 46F_47Q_49P_50Q_52G_53A_54A_55F_67L_, Q9UKT9 (peptide)
chain: FQCPQCGAAFTQKGNLLRHIKL
B17: 46F_47E_49P_50V_52G_53A_54A_55F_67L_, Q9UKT9 (peptide)
chain: FECPVCGAAFTQKGNLLRHIKL
B18: 46F_47H_49P_50V_52G_53A_54A_55F_67L_, Q9UKT9 (peptide)
chain: FHCPVCGAAFTQKGNLLRHIKL
B19: 46F_47Y_49P_50Q_52G_53A_54A_55F_67L_, Q9UKT9 (peptide)
chain: FYCPQCGAAFTQKGNLLRHIKL
B20: 46F_47W_49P_50V_52G_53A_54A_55F_67L_, Q9UKT9 (peptide)
chain: FWCPVCGAAFTQKGNLLRHIKL
B21: 46F_47G_49P_50V_52G_53A_54A_55F_67L_, Q9UKT9 (peptide)
chain: FGCPVCGAAFTQKGNLLRHIKL
B22: 46F_47M_49P_50V_52G_53A_54A_55F_67L_, Q9UKT9 (peptide)
chain: FMCPVCGAAFTQKGNLLRHIKL
B23: 46F_47V_49P_50Q_52G_53A_54A_55F_67L_, Q9UKT9 (peptide)
chain: FVCPQCGAAFTQKGNLLRHIKL
B24: 46F_47C_49P_50V_52G_53A_54A_55F_67L_, Q9UKT9 (peptide)
chain: FCCPVCGAAFTQKGNLLRHIKL
B25: 46F_47V_49P_50V_52G_53A_54A_55F_67L_, Q9UKT9 (peptide)
chain: FVCPVCGAAFTQKGNLLRHIKL
B26: 46F_47F_49P_50I_52G_53R_54M_55F_67L_, Q9UKT9 (peptide)
chain: FFCPICGRMFTQKGNLLRHIKL
B27: 46F_47H_49N_50I_52G_53A_54Q_55F_67L_, Q9UKT9 (peptide)
chain: FHCNICGAQFTQKGNLLRHIKL
B28: 46F_47Y_49E_50I_52G_53R_54C_55F_67L_, Q9UKT9 (peptide)
chain: FYCEICGRCFTQKGNLLRHIKL

Biological target: T1, CRBN, Q96SW2
Test: log2 fold change of degron read counts, EGFP-low vs EGFP+ sorted cells (limma voom), compound-induced degradation; higher = more compound-induced degradation of the degron-EGFP fusion; degrons are variants of IKZF1/3 zinc finger 2; compound dose not given here
Details: Jurkat, 18 h
Procedure: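 Pooled library of 8380 IKZF3 ZF2 degron mutants (positions 146-167 varied within the IKZF3 130-189 degron; only the varied core is printed, flanks not printed) fused to EGFP with IRES-mCherry, lentivirally expressed in Jurkat cells. mCherry+ cells were treated with one IMiD compound for 18 h (dose not stated) and FACS-sorted into EGFP-low and EGFP+ populations. Degron sequences were counted by NGS, and log2FC (EGFP-low vs EGFP+) was estimated by limma voom over 3 biological replicates.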

[1] = compound: compound 19 (5-tert-butyl-thalidomide)
[2] = compound: compound 22 (5-morpholino-thalidomide)
[3] = compound: compound 33 (diphenyl IMiD analogue)
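Also: pooled lentiviral library of zinc finger degron-EGFP fusions in mCherry-positive Jurkat cells, FACS-sorted after compound exposure, with degron abundance counted by next-generation sequencing.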

Sequence | log2 fold change of degron read counts [1] | log2 fold change of degron read counts [2] | log2 fold change of degron read counts [3] | log2 fold change of degron read counts (compound: thalidomide)
B1 | 0.598 | 1.53 | 2.02 | 2.85
B2 | -1.79 | 0.00658 | 1.15 | 1.1
B3 | -1.02 | -0.868 | -0.156 | 0.111
B4 | -0.604 | 1.47 | 2.69 | 1.92
B5 | -0.94 | 1.3 | 1.62 | 3.28
B6 | 2.02 | 3.59 | 1.86 | 0.626
B7 | 2.24 | 3.15 | 1.75 | 0.339
B8 | 2.04 | 1.62 | 0.179 | -0.104
B9 | -0.285 | -0.446 | 0.954 | 1.12
B10 | -2.24 | -2.55 | -2.41 | -2.6
B11 | -0.764 | -2.44 | -1.5 | -1.62
B12 | -2.95 | -3.42 | -3.04 | -2.8
B13 | -2.4 | -2.73 | -2.2 | -1.93
B14 | 2.54 | 3.1 | 2.52 | 3.69
B15 | -0.386 | 2.86 | 2.22 | 2.77
B16 | -0.422 | 1.04 | 0.683 | 3.27
B17 | 2.1 | -0.445 | 2.32 | 3
B18 | 2.96 | 2.4 | 2.16 | 0.942
B19 | 1.03 | 1.46 | 1.86 | -0.429
B20 | 3.13 | 3.69 | 2.44 | 1.11
B21 | 3.32 | 2.34 | 2.97 | 1.29
B22 | 1.72 | 2.21 | 3.08 | 2.11
B23 | -1.44 | 1.34 | 1.04 | 1.46
B24 | 3.16 | 2.58 | 2.48 | 2.16
B25 | 0.708 | 3.2 | 2.37 | 3.08
B26 | 0.209 | -0.113 | 0.441 | -0.935
B27 | 0.655 | 1.29 | 1.05 | -0.181
B28 | 0.939 | 0.533 | 1.13 | -0.963

From the supplement of paper PMC12645437, “Orthogonal IMiD-Degron Pairs Induce Selective Protein Degradation in Cells” (ACS Chemical Biology, 2025)
